Several values for one entry are separate records, joined by “and”; a condition that tells them apart may be missing. Equal entries are not always repeated. Records with an inconclusive call do not appear. Where a call stands in place of a potency, no number is given. Activity calls are given as the source filed them. The call rests on the fitted dose curve; in most records, active means well fitted curve in the direction sought with a large enough effect; inconclusive means small, poorly fitted or top-dose-only effect, or another doubt; inactive means no such curve, though single readings can be large; an effect the other way counts as inactive or inconclusive.
What was measured:
[1] = Cellular Toxicity (caspase-3) HepG2 (AID 654);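 further: cells exposed to compound for 16 hours before reading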
How it was run: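 Caspase 3/7 activation in HepG2 is measured as rising luminescence after a 16 hr treatment at 37 °C. Values are scaled between DMSO basal and 100 uM tamoxifen, and AC50 is fitted with the Hill equation.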

[2] = Cellular Toxicity (caspase-3) Jurkat (AID 655); settings: Jurkat caspase-3 activation, luminescence; caspase-3 activation: at 92.2 µM (top of the series), DMSO = 0%, tamoxifen = 100%;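 further: cells exposed to compound for 16 h at 37 °C before reading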; further: potency means the concentration at half of the fitted maximal effect
How it was run: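 5000 Jurkat cells/well; compound 16 hr, 37 °C; Caspase-Glo 3/7 added, 20 min RT; luminescence read. Norm: DMSO = 0%, tamoxifen 100 uM = 100%. AC50, Hill model.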

[3] = Cellular Toxicity (caspase-3) SHSY5Y (AID 657);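 further: cells exposed to compound for 16 hours at 37 °C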
How it was run: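 qHTS, SH-SY5Y, 1500 cells/well, 5 h pre-incubation 37 °C; compound 16 h 37 °C; Caspase-Glo 3/7 1 h RT; luminescence. Norm.: DMSO = 0, 10 uM staurosporine = 100%. Hill fit → AC50.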

[4] = Cellular Toxicity (caspase-3) BJ (AID 658)
How it was run: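 Plated BJ cells (1000/well) rested 5 hr, received compound for 16 hr at 37 °C, then Caspase-Glo 3/7 reagent for 1 hr at room temperature before luminescence reading.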

[5] = Cellular Toxicity (caspase-3) MRC-5 (AID 659)
How it was run: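 Apoptosis readout in MRC-5 cells: luciferase light generated after caspase 3/7 cleaves a peptide-aminoluciferin substrate, measured post 16 hr compound incubation at 37 °C.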

[6] = Cellular Toxicity (caspase-3) Mesangial (AID 660);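 further: combined caspase 3 and 7 activity read by Caspase-Glo luminescence; cells exposed to compound for 16 h before the caspase read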
How it was run: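 Seed cells derived from normal human renal glomeruli, incubate 5 h, add compounds across concentrations and incubate 16 h at 37 °C. Caspase 3/7 activation is then quantified by luciferase light, with AC50 derived by Hill modeling.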

[7] = Cellular Toxicity (caspase-3) SK-N-SH (AID 661)
How it was run: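 Cells were seeded and incubated 5 hr at 37 °C, dosed with compound over a concentration range for 16 hr, then given Caspase-Glo 3/7 reagent for 1 hr at room temperature before luminescence reading.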

[8] = Cellular Toxicity (caspase-3) H-4-II-E (AID 663);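 further: cells exposed to compound for 16 hr before readout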
How it was run: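 Caspase 3/7 activation measured in H-4-II-E cells in complete culture medium after 16 hr treatment at 37 °C, using luciferase-coupled substrate readout; AC50 values come from Hill-equation fits of normalized concentration-response data.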

[9] = Cellular Toxicity (caspase-3) Hek293 (AID 664);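 further: cells exposed to compound for 16 h at 37 °C before readout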
How it was run: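 qHTS, HEK293 (human embryonic kidney), 16 h cpd exposure in complete medium. Caspase-3/7 activation = luminescence increase; normalized to DMSO/100 uM tamoxifen; Hill-fit AC50.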

[10] = Cellular Toxicity (caspase-3) N2a (AID 665);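 further: compound exposure lasted 16 h at 37 °C before readout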
How it was run: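 Caspase-3/7 activation, measured as increased luminescence from aminoluciferin release, is quantified in mouse N2a cells exposed to compounds for 16 h. Values are normalized to DMSO and 10 uM staurosporine, with AC50 derived by Hill modelling.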

SMILES | outcome [1] | caspase-3 activation [2] | outcome [3] | outcome [4] | outcome [5] | outcome [6] | outcome [7] | outcome [8] | outcome [9] | outcome [10] | Potency [2]
CCOC(C)=O | inactive | -0.547% (inactive) | inactive | inactive | inactive | inactive | inactive | inactive | inactive | inactive | –
O=C(O)CCC(=O)C(=O)O | inactive | 0.778% (inactive) | inactive | inactive | inactive | inactive | inactive | inactive | inactive | inactive | –
Nc1ccn([C@H]2CS[C@@H](CO)O2)c(=O)n1 | inactive | -0.771% (inactive) | inactive | inactive | inactive | inactive | inactive | inactive | inactive | inactive | –
O=S(=O)(O)O | inactive | 4.57% (inactive) and 0.977% (inactive) | inactive | inactive | inactive | inactive | inactive | inactive | inactive | inactive | –
CC1=C2[C@@H]([C@H](C)CC[C@H]2/C=C(\C)C(=O)O)[C@H](O)C1 | inactive | 0.468% (inactive) | inactive | inactive | inactive | inactive | inactive | inactive | inactive | inactive | –
CCOc1ccc2c(c1)C(C)=CC(C)(C)N2 | inactive | 15.7% (inactive) | inactive | inactive | inactive | inactive | inactive | inactive | inactive | inactive | –
CC(C)(C)NC(=O)[C@@H]1C[C@@H]2CCCC[C@@H]2CN1C[C@@H](O)[C@H](Cc1ccccc1)NC(=O)[C@H](CC(N)=O)NC(=O)c1ccc2ccccc2n1 | – | 116% (active) | – | – | – | inactive | – | – | – | inactive | –
O=CCCCC=O | – | – | inactive | – | – | inactive | – | – | inactive | inactive | 6.31 µM (active)
IC(I)I | inactive | -0.0373% (inactive) | inactive | inactive | inactive | inactive | inactive | inactive | inactive | inactive | –
CC1=C(/C=C/C(C)=C/C=C/C(C)=C/CO)C(C)(C)CCC1 | inactive | – | inactive | inactive | inactive | inactive | inactive | inactive | – | inactive | –
CCCCCCCC(=O)O | inactive | -0.427% (inactive) and 1.06% (inactive) | inactive | inactive | inactive | inactive | inactive | inactive | inactive | inactive | –
CCCCCCCC/C=C\CCCCCCCC(=O)O | inactive | 1.62% (inactive) | inactive | inactive | inactive | inactive | inactive | inactive | inactive | inactive | –
CC(O)CO (stereo unspecified) | inactive | 1.29% (inactive) and 0.367% (inactive) | inactive | inactive | inactive | inactive | inactive | inactive | inactive | inactive | –
CC(C)=O | inactive | -1.17% (inactive) | inactive | inactive | inactive | inactive | inactive | inactive | inactive | inactive | –
CCCCC/C=C\C/C=C\CCCCCCCC(=O)O | inactive | 2.62% (inactive) | inactive | inactive | inactive | inactive | inactive | inactive | inactive | inactive | –
Cc1ccccc1 | inactive | -1.43% (inactive) and -0.873% (inactive) | inactive | inactive | inactive | inactive | inactive | inactive | inactive | inactive | –
